Assay results reported in PubChem BioAssay (NCI).
This is part of a sample that, as a whole, favours compounds with a hit. Of some 83,000 tested, about 20% had one in any assay.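 Compound tested at a single concentration for 48 hours in 96-well plates; a percent growth value below 10 was scored as active.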 Activity calls are given as the source filed them.

System: HS 578T breast
Assay: NCI-60 one-dose screen, 48 h (100 = growth as untreated, 0 = no growth, -100 = all killed)
Conditions: 10 µM unless noted

Compound | growth
COCCOc1cc2ncnc(N3CCN(c4ncc(S(=O)(=O)N5CCCCC5)cn4)CC3)c2cc1OCCOC | 114% (inactive)
COC(=O)[C@]1(C)CCC[C@]2(C)[C@H]3C[C@H]4C(C(C)C)=C[C@]3(CC[C@H]21)[C@@H]1C(=O)CC[C@H](OCCC#N)[C@@H]14 | 79.9% (inactive)
O=C(O)CCN1C(=O)/C(=C/C(Cl)=C/c2ccccc2)SC1=S | 33.8% (inactive)
O=C(/C=C/c1cccc(Cl)c1)c1ccc(Nc2nc(Nc3ccc(F)cc3)nc(Nc3ccc(Cl)cc3)n2)cc1 | 110% (inactive)
CC(C)(Sc1cc(C(C)(C)C)c(O)c(C(C)(C)C)c1)Sc1cc(C(C)(C)C)c(OC(=O)CCCC(=O)O)c(C(C)(C)C)c1 | 80.1% (inactive)
Fc1cc2c(cc1Cl)N(c1ncnc3ccc(-c4ccc5n[nH]nc5c4)cc13)CC2 | 58.2% (inactive)
CCSC(SCC)c1ccc(Cl)cc1 | 102% (inactive)
O=C(Nc1nc2ccc(C(=O)N3CCN(/C=C/c4ccccc4)CC3)cc2s1)c1ccc(NCCc2ccccc2)c([N+](=O)[O-])c1 | 69% (inactive)
O=S(=O)(Nc1cc(F)cc(Cl)c1)c1ccc(-c2cnc(C3CC3)o2)cc1 | -3.79% (active)
COC(=O)c1c(C)nc(C)c2c1C(=O)C(Br)=C(NCc1ccccc1)C2=O | 76% (inactive)
COc1cc2c(c(OC)c1OC)CCC(c1cccc(C(=O)Nc3ccc(C#N)cc3)c1)O2 (stereo unspecified) | 72.3% (inactive)
O=C1c2ccccc2-c2c1c1c(=O)[nH]c3ccccc3c1n2Cc1ccccc1 | -15% (active)
O=C1c2c(c3c4ccccc4[nH]c3c3ccc4ccccc4c23)C(=O)N1CCN1CCNCC1 | 94.7% (inactive)
CC(C)=CCCC(C)c1ccc(C)c2c1OCN(CCCCCO)C2 (stereo unspecified) | 81.2% (inactive)
COc1ccc(/C=N/NC(=O)c2ccc(-n3cc(-c4ccccc4)nn3)cc2)cc1OC | 103% (inactive)
CCN(CC)S(=O)(=O)c1ccc(S(=O)(=O)N2CCC[C@@H](C(=O)N3CCN(c4nc(C(C)C)no4)CC3)C2)cc1 | 82.8% (inactive)
Cc1cc(N2CCN(CC(=O)Nc3ccc4c(ccn4C)c3)CC2)nc(N2CCCCCC2)n1 | 96.8% (inactive)
COc1ccc(Nc2ncc(Br)c(NCCCNC(=O)c3cccs3)n2)cc1 | 30.9% (inactive)

Compound | growth
NC(=O)C(=O)c1ccccc1NC=O | 109% (inactive)
N#Cc1ccc2c(c1)C(=O)c1c-2n(CCCN)c(=O)c2cc([N+](=O)[O-])ccc12 | -77.7% (active)
c1ccc(Cn2cc3c(c2)-c2oncc2CC3)cc1 | 1.9% (active)
O=C(CSC(=S)n1cnnc1)NC(=O)c1ccccc1 | 103% (inactive)
O=C1/C(=C\c2ccc3nccnc3c2)SC(=S)N1CCc1ccc(O)cc1 | 94.3% (inactive)
COc1c(B(O)O)cccc1-c1nc2c(F)cc3[nH]ncc3c2c2c1CCCC2 | 5.7% (active)
COc1c(B(O)O)cccc1-c1cc(C)c2c(ccc3[nH]ncc32)n1 | 8.78% (active)
CSc1nnc(-c2cc3c([nH]c4ccccc43)c(-c3cccc(O)c3)n2)n1-c1ccccc1 | 25.1% (inactive)
C=C1C(=O)O[C@H]2[C@H]1CC/C(Cn1cc(-c3ccccc3)nn1)=C\CC[C@@]1(C)O[C@@H]21 | 81.1% (inactive)
C=C(CBr)[C@@H]1CC[C@]2(C(=O)O)CC[C@]3(C)[C@H](CC[C@@H]4[C@@]5(C)CCC(=O)C(C)(C)[C@@H]5CC[C@]43C)[C@@H]12 | 92.2% (inactive)
CCNCCNc1cc(C2CCCCC2)c(C#N)c2nc3ccccc3n12 | -5.65% (active)
COc1cc2c(c(OC)c1OC)CCC(c1cccc(C(=O)Nc3cccc(Cl)c3)c1)O2 (stereo unspecified) | 80.2% (inactive)
CCCCCCCC[C@@H]1N[C@@H](C(=O)OC)Cc2c1[nH]c1ccccc21 | 91.7% (inactive)
CC(=O)Oc1ccc(/C(=C(\C)c2ccc(Cl)cc2)c2ccc(OCCN3CCCCC3)cc2)cc1 | 52.9% (inactive)
COc1ccc2cc1Oc1ccc(cc1)C[C@H]1c3c(cc4c(c3Oc3cc5c(cc3OC)CCN(C)[C@@H]5C2)OCO4)CCN1C | -6.41% (active)
CC(=O)c1c(C)nc2ccccc2c1/C=C/c1ccc(F)cc1 | 91.9% (inactive)
CN(/C(N)=N/N=C/c1c2ccccc2cc2ccccc12)C1CCCCC1 | 66.6% (inactive)
CCOC(=O)n1ccn(C)c1=S | 132% (inactive)
